# High-throughput results deposited in PubChem by Sanford-Burnham Center for Chemical Genomics.
# TROY NFkB inh = inhibitors of TROY-driven NF-kB signaling, primary screen, Q293 LMP1-TROYcd cells, NF-kB luciferase, uHTS; inhibition, % at 10 µM; hit rate 0.98% among 360,000; Q293 LMP1-TROYcd NF-kB luciferase reporter, 4 h;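 active means compounds whose plate-normalised and pattern-corrected inhibition of the luciferase reporter signal at the single screening dose is 50% or more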
# KKLEB tox = cytotoxicity in KKLEB CF airway cells, primary screen, cytotoxicity control for CF NF-kB inhibitor project, cell-based, uHTS, fluorescence assay plates; KKLEB CF airway cells viability, ATPlite luminescence, overnight; active compounds read low; cells stimulated with P. aeruginosa culture filtrate; hit rate 0.36% among 360,000; activity change (cytotoxicity), % at 5 µM;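 active means corrected activity change at or below -50% at 5 µM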
# HIF-2a block = HIF-2a reporter inhibitors, primary screen, luminescence, 786-0 RCC cells. 786-0 RCC cells HIF-2a reporter, luciferase luminescence, overnight. inhibition, % at 18.8 µM. hit rate 0.72% among 360,000;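 active means inhibition of the luminescence signal of 40% or more relative to plate controls, in a single-dose primary screen at 18.75 µM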
# CF NFkB block = inhibitors of PAF-induced NF-kB signaling, primary screen, cell-based, GFP fluorescence, uHTS | hit rate 0.86% among 360,000 | inhibition, % at 5 µM | KKLEB NF-kB-GFP reporter, GFP fluorescence overnight;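 active means at least 50% inhibition at 5 µM, scaled per plate between neutral and stimulator controls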;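 further: PAF is a Pseudomonas aeruginosa culture filtrate used as stimulus; plate controls were PAF-stimulated DMSO wells for no effect and unstimulated DMSO wells for full effect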
# TWEAK Fn14 block = inhibitors of TWEAK-Fn14 signaling, primary screen, luciferase reporter cells, uHTS; inhibition, % at 10 µM; AID 1159606, 2016; hit rate 2% among 360,000; TWEAK-stimulated Fn14 reporter cells, luciferase luminescence, 8 h; in the data active means inhibition above about 50%
# Peg3 promoter = Peg3 promoter-driven luciferase inhibitors, primary screen, cell-based, HeLa, luciferase luminescence; hit rate 1.7% among 360,000; inhibition, % at 20 µM; HeLa PEG-Prom luciferase reporter, overnight;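 active means inhibition of at least 50% at 20 µM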
# Mdm2-MdmX confirm = retested Mdm2-MdmX interaction blockers, confirmation, cell-based, luminescence, single concentration, set 2 | shares compounds with HIF-2a block | SaOS-2 split-luciferase Mdm2/MdmX complementation | inhibition, % at 8 µM | hit rate 99% among 740 | AID 504601, 2011;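 active means mean inhibition of the luminescence signal across two replicates at or above 26 percent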
# Target sequence (O15151 whole entry, looked up): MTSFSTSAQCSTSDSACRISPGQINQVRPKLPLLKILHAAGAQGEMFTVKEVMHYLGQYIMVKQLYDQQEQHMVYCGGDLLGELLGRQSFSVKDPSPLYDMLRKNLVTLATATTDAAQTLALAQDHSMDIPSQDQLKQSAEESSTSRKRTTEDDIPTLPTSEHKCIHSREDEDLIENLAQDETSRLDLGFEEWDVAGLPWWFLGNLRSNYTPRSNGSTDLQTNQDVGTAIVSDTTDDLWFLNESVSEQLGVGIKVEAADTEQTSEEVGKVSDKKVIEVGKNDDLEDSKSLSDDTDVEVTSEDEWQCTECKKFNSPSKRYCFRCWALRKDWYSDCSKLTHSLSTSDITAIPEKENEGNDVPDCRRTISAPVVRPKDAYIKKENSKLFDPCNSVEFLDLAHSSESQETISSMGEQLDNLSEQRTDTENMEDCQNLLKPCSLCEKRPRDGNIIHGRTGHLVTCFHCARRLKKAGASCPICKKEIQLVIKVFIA
# Target sequence (Q00987 whole entry, looked up): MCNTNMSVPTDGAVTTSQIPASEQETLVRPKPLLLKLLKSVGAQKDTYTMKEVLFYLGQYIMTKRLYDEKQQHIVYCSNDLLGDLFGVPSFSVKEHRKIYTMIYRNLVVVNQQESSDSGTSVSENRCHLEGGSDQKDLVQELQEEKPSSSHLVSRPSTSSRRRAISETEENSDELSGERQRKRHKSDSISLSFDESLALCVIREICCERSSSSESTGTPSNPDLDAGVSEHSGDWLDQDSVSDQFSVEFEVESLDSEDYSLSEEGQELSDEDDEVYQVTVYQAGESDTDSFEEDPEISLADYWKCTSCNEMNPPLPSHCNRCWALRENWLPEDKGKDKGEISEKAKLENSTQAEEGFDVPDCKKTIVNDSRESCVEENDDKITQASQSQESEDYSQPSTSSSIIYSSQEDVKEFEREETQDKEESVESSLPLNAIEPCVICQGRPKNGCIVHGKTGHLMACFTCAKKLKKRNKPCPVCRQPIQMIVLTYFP
# HIF-2a conf = HIF-2a reporter inhibitor retest, confirmation, luminescence, 786-0 RCC cells; shares compounds with HIF-2a block; HIF-2a luciferase reporter luminescence, overnight; inhibition, % at 18.8 µM; hit rate 56% among 1,800; AID 651580, 2012;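 active means mean inhibition across four replicates of at least 40 percent at the single tested concentration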
# HIF-1a cs = HIF-1a luciferase reporter signal reduction – MiaPaCa-2 cells, single concentration, counter-screen for HIF-2a inhibitor project, confirmation | shares compounds with HIF-2a block | MiaPaCa-2 HIF-1a luciferase reporter, desferoxamine, overnight | inhibition, % at 18.8 µM | hit rate 72% among 1,800 | AID 651589, 2012;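 active means mean inhibition of the reporter signal across four replicates at the single tested dose of 50% or more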
# Numbers without * were called inactive; . = not tested or not shown. Sampled rows, rich in hits. Any-hit rate of the full collection: about 4%.
SMILES,TROY NFkB inh,KKLEB tox,HIF-2a block,CF NFkB block,TWEAK Fn14 block,Peg3 promoter,HIF-2a conf,HIF-1a cs,others
Cn1cc([N+](=O)[O-])c(C(=O)Nc2ccc(C(=O)N3CCCCC3)cc2)n1,-2,-3,-38,47,-1,30,.,.,
COc1ccc(S(=O)(=O)Cc2ccc(C(=O)NC3CCCCCC3)o2)cc1,-24,6,-4,-17,18,-3,.,.,
O=C(NCc1ccco1)/C(=C/c1cccc(C(F)(F)F)c1)c1nc2ccccc2[nH]1,-62,-17,41*,19,-25,50*,13,55*,
COc1ccccc1-c1nnc(Sc2nc([N+](=O)[O-])nn2C)o1,31,-35,0,48,84*,66*,.,.,Mdm2-MdmX confirm=97*
C=C1CCc2c([nH]c3ccc(OCC(C)C)cc23)C1=O,-17,-21,96*,29,2,103*,-6,67*,
O=S(=O)(c1ccc2c(c1)C(=NO)c1cc(S(=O)(=O)N3CCCCC3)ccc1-2)N1CCCCC1,-22,-106*,87*,100*,13,86*,82*,103*,
Cc1ccc(-c2nc(NC(=O)c3nn(C)cc3[N+](=O)[O-])sc2C)cc1,28,-64*,93*,89*,59*,109*,85*,105*,Mdm2-MdmX confirm=103*
CC(=NNC(=S)Nc1ccc(C)cc1)c1ccccn1,-34,14,61*,-18,-43,74*,-28,2,
CC(C)(C)OC(=O)Nc1ccccc1-n1nnnc1C(C(=O)c1ccc(F)cc1)N1CCN(c2ccccn2)CC1 (centres undefined),.,.,-15,.,.,.,.,.,
Cc1ccc(-n2nnc3c(=O)oc4ccccc4c32)cc1,-2,1,52*,18,-14,49,15,30,
Cc1cc2c(SCC(=O)NCC3CCCO3)ncnc2s1 (centres undefined),-31,0,6,4,-10,12,.,.,
CC(NC(=O)C1CCN(C(=O)c2ccc(F)cc2)CC1)c1ccc(-n2ccnc2)cc1 (centres undefined),14,-14,19,0,13,15,.,.,
C[C@H](CO)N1C[C@H](C)[C@@H](CN(C)C(=O)Nc2ccc(C(F)(F)F)cc2)Oc2c(NC(=O)Nc3ccc4c(c3)OCO4)cccc2C1=O,-29,20,-1,-53,-32,-8,.,.,
Cc1nc(NC(=O)C(C)(C)C)sc1C(=O)Cn1cc(-c2ccc(C(C)(C)C)cc2)nn1,-20,.,-19,.,6,.,.,.,
CC(C)(C)c1ccc(C(=O)N2CCNCC2)cc1,-5,-10,-2,1,-5,-3,.,.,
Cc1ccc(S(=O)(=O)c2ccc([N+](=O)[O-])cn2)cc1,59*,-72*,83*,96*,68*,107*,62*,65*,Mdm2-MdmX confirm=103*
CC(C)Cc1nnc(NC(=O)CCC(=O)N2CCCCC2)s1,-2,10,-1,4,-21,3,.,.,
CN1CCN(Cc2nc3ccccc3c(=O)n2Cc2nc(-c3ccc4ccccc4c3)cs2)CC1,41,-45,62*,4,-121,105*,-10,106*,
Cc1ccc(O)c(C2=Nc3ccccc3N=C(c3ccco3)C2)c1,-14,-10,2,-6,22,-5,.,.,
COc1ccccc1/C=C(/NC(=O)c1ccccc1)C(=O)NCCCn1ccnc1,-15,-26,0,4,2,18,.,.,
NC(=O)CC(NC(=O)Cc1cccc2ccccc12)c1ccc(NCC2CC2)c([N+](=O)[O-])c1 (centres undefined),-13,-10,-2,-19,-7,6,.,.,
CCC(=O)OCCNc1cc(Sc2nc3ccccc3s2)c2nonc2c1[N+](=O)[O-],9,15,53*,-6,18,99*,36,61*,
Cc1c(CCC(=O)N[C@@H](CC(C)C)C(=O)O)c(=O)oc2cc3oc4c(c3cc12)CCCC4,-3,4,65*,-18,38,-59,75*,38,
CN(C)CCNc1ncnc2c1ncn2[C@H]1CN(Cc2ccccc2)C[C@@H](CO)O1,-1,-5,1,10,-2,-7,.,.,
CC(C)(C)c1ccc(C(=O)NCCOc2ccccc2F)cc1,75*,-1,41*,13,95*,67*,61*,73*,
SMILES,TROY NFkB inh,KKLEB tox,HIF-2a block,CF NFkB block,TWEAK Fn14 block,Peg3 promoter,HIF-2a conf,HIF-1a cs,others
O=C(Nc1cccc(C(F)(F)F)c1)c1cncs1,-20,7,15,-18,5,6,.,.,
O=C(Nc1nc(-c2ccc(Cl)cc2)cs1)c1cccnc1,0,14,-35,-14,12,-12,.,.,
Cc1cc(C)cc(N2CC(C(=O)OCC(=O)Nc3cc(C)on3)CC2=O)c1 (centres undefined),1,1,22,-1,6,-5,.,.,
CCCC(=O)OCCNc1cc(Sc2nccn2C)c2nonc2c1[N+](=O)[O-],18,-1,87*,48,42,110*,82*,104*,
O=[N+]([O-])c1cc(S(=O)(=O)C(F)(F)F)ccc1Sc1nc2ccccc2s1,5,-38,56*,10,13,110*,34,101*,
Cc1c(CCC(=O)O)c(=O)oc2cc3oc4c(c3cc12)CCCC4,12,13,74*,-18,51*,-75,83*,47,
Clc1ccccc1OCc1nc(-c2ccccn2)no1,7,-5,-99,1,33,-202,.,.,
CC[C@@]1(O)C(=O)OCc2c1cc1n(c2=O)Cc2cc3c(N)cccc3nc2-1,63*,-23,27,76*,70*,72*,.,.,Mdm2-MdmX confirm=100*
CSCCC1NC(=S)N(Cc2ccccc2)C1=O (centres undefined),-2,-6,21,18,23,13,.,.,
Cc1c(CCC(=O)NCCC(=O)O)c(=O)oc2c(C)c3oc4c(c3cc12)CCCC4,9,4,56*,5,39,-38,65*,37,
OC1(c2cccc(C(F)(F)F)c2)CCN(c2ccc(-c3ccccc3)nn2)CC1,-32,-18,-141,2,-25,-119,.,.,
